Screening data: PubChem BioAssay, National Center for Advancing Translational Sciences (NCATS)
Most compounds without a hit are left out; they make up all but 8.1% or so of the library.
MCF10A rereplic – A quantitative high throughput screen for small molecules that induce DNA re-replication in MCF 10a normal breast cells; MCF 10A DNA re-replication, Hoechst nuclear intensity, 48 h; Potency, µM (top dose mostly 46.1 µM), for inactives: at the top dose activity, positive = re-replication, hits mostly activators; actives 2.9% (n = 350,000); AID 624296, 2012; further: % of control where 0% means no effect; nearly all actives have a fitted effect of over 50% in size
SW480 rerep – A quantitative high throughput screen for small molecules that induce DNA re-replication in SW480 colon adenocarcinoma cells. SW480 DNA re-replication, Hoechst DNA content imaging, 48 h. Potency, µM (titrated, usually from 46.1 µM), for inactives: at the top dose re-replication activation, usual class: activators. actives 1.8% (n = 340,000). AID 624297, 2012; further: % of control where 0% means no effect; nearly all actives have a fitted effect of over 55% in size
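Quantitative HTS format with DMSO vehicle controls; 48 hr drug incubation at 37 C, then 40 min Hoechst staining and scanning imager measurement at 405 nm excitation.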
ELG1 DNA repair – qHTS screen for small molecules that inhibit ELG1-dependent DNA repair in human embryonic kidney (HEK293T) cells expressing luciferase-tagged ELG1; AID 504467, 2011; Potency, µM (doses to about 46.1 µM), for inactives: at the top dose activity change, negative = inhibition, usual class: inhibitors; HEK293T ELG1-luciferase reporter, luminescence, 16 h; DNA damage induced by 5-fluorouridine; actives 2.3% (n = 330,000); further: on the % scale 0 is the no-effect control and ±100 the full control effect; nearly all actives have a fitted effect of over 55% in size
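Overnight (16 hr) co-exposure of 2,000 cells/well to 5-fluorouridine and compound at 37 °C preceded detection. Luciferase was quantified via ONE-Glo luminescence; loss of signal denotes inhibition.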
KB-V1 MDR tox – qHTS assay for MDR1-selective chemotherapeutics: Primary screen using the drug-selected MDR subline cells KB-V1; KB-V1 MDR cells viability, CellTiter-Glo, 72 h; Potency, µM (series often up to 46.1 µM), most hits filed as cytotoxic; actives 3.4% (n = 400,000); AID 1347076, 2019; further: on the % scale 0 is the no-effect control and ±100 the full control effect; nearly all actives have a fitted effect of over 60% in size
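Cells of the MDR subline KB-V1 are plated, dosed with compound at multiple concentrations, and incubated 72 h at 37 degrees C; CellTiter-Glo is then added and luminescence read after 10 min.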
KB-3-1 tox – qHTS assay for MDR1-selective chemotherapeutics: Primary screen using the parental adenocarcinoma cell KB-3-1; KB-3-1 viability, CellTiter-Glo ATP luminescence, 72 h; Potency, µM (doses to about 46.1 µM), most hits filed as cytotoxic; actives 1.4% (n = 400,000); further: on the % scale 0 is the no-effect control and ±100 the full control effect; nearly all actives have a fitted effect of over 60% in size
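KB-3-1 cells, DMEM (no phenol red) + 10% FBS; compound by pin transfer, 72 h, 37 °C. Readout: CellTiter-Glo luminescence after 10 min. Data normalized, curve-fitted.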
Active calls of the source: *; i = inactive; ? = inconclusive; / = not tested or not shown; [ ] = dose if it differs, or a comment. The call rests on the fitted dose curve; in most records, active means well fitted curve in the direction sought with a large enough effect; inconclusive means small, poorly fitted or top-dose-only effect, or another doubt; inactive means no such curve, though single readings can be large; an effect the other way counts as inactive or inconclusive. Potency means the concentration at half of the fitted maximal effect.

SMILES	MCF10A rereplic	SW480 rerep	ELG1 DNA repair	KB-V1 MDR tox	KB-3-1 tox
CN(C(=O)CN1CC=C(c2ccccc2)CC1)c1c(N)n(Cc2ccccc2)c(=O)[nH]c1=O	7%	-7%	1%	i	i
CC(C)(C)CC(C)(C)c1ccc(O)cc1	?	9%	/	/	/
COC(=O)C1=C(c2cccc(OCc3ccccc3)c2)C[C@@H]2CC[C@H]1N2C(=O)NCCOc1ccccc1Cl	2.1µM*	22%	-28%	?	?
Cc1ccc(C(C)C)c(OCC(=O)N2CCN(Cc3nc4cc([N+](=O)[O-])ccc4n3C)CC2)c1	20%	-4%	21µM*	i	i
Oc1ccc2c3c1OC1c4oc5ccccc5c4C[C@@]4(O)[C@@H](C2)N(CC2CC2)CC[C@]314 (some centres not stated)	4%	0.92µM*	1%	?	i
C[C@]12CC[C@H](N)CC1=CCC1C2CC[C@@]2(C)C1CC[C@@H]2O (some centres not stated)	?	18µM*	16µM*	i	i
Cc1ccc(-c2nc(N(C)C3CCN(C)CC3)c3ccccc3n2)cc1	6%	13%	5%	21µM*	i
CCC/C=C/C=C/C(=O)OC1/C(=C/C(=O)OC)CC2CC(C(C)O)OC(=O)CC(O)CC3CC(OC(C)=O)C(C)(C)C(O)(CC4C/C(=C/C(=O)OC)CC(/C=C\C(C)(C)C1(O)O2)O4)O3 (configuration not stated)	16%	?	/	/	/
Cc1ccccc1NC(=O)Cc1nc(COC(=O)Cc2ccccc2)cs1	7%	-15%	19%	?	i
CN(C)c1ccc(-[n+]2c(-c3ccccc3)cc(-c3ccccc3)cc2-c2ccccc2)cc1	?	?	4.6µM*	21µM*	0.65µM*
CCN(CC)CCCOC(=O)C(OC(C)C)(c1ccccc1)c1ccccc1	2%	?	-14%	8.2µM*	?
O=C(CCn1c(=O)oc2ccccc21)N1CCN(c2ccccc2Cl)CC1	9.2µM*	?	?	4.1µM*	6.5µM*
CC(=O)Nc1ccccc1C(=O)OCC(=O)c1ccc2c(c1)OCCO2	-5%	-1%	?	i	i
OCc1cccc[n+]1CCc1ccccc1	-1%	-118%	/	i	i
COc1ccc(C=C(C#N)c2ccc(OC)cc2)cc1	?	?	/	?	18µM*
N#CC1c2ccccc2-n2nncc2CN1Cc1cc(Cl)cc(Cl)c1 (configuration not stated)	6.5µM*	?	/	?	5.8µM*
O=C(c1ccccc1F)N1CCN(Cc2nc3sc4c(c3c(=O)[nH]2)CCCC4)CC1	10%	4%	16µM*	?	i
CCCCc1nc2ccccc2c(=O)n1-c1ccc(Cl)cc1[N+](=O)[O-]	-2%	-1%	-12%	4.1µM*	i
Cn1c(O)c(C=Nc2ccccc2-c2ccccc2)c(=O)n(C)c1=O	0%	-12%	-8%	i	i
Fc1ccccc1CNC1CN2CCC1CC2 (configuration not stated)	?	-7%	9%	i	i
CN1CCc2c(C#N)c(Cl)nc(Cl)c2C1	?	2.3µM*	?	?	i
C=C1C(=O)OC2CC3(C)OC3CCC(C)=CC(OC(C)=O)C12 (configuration not stated)	5.2µM*	4%	/	i	?
CCOC(=O)[C@]12Cc3ccccc3[C@H]1N(Cc1ccccc1)C(=O)c1cc(F)c(F)cc12	/	/	/	10µM*	23µM*
CCN(CC)C(=O)c1ccc(NC(=O)c2cccc(C(F)(F)F)c2)cc1	-1%	?	-4%	i	i
COc1ccc2c(c1OC)CN1CCc3cc4c(cc3C1C2)OCO4 (configuration not stated)	9%	8%	-8%	i	?
ClCCN(CCCl)c1ccc(C=Nc2ccc(/C=C/c3ccncc3)cc2)cc1	/	/	/	i	i
